Measurements as given in PubChem BioAssay (Tox21).
Values joined by “and” are separate entries in the source; they are usually repeats but may differ in a detail not shown here. Equal values may be shown once. Inconclusive results are not listed. Where a call stands in place of a potency, no number is given. Active and inactive are the calls of the source. Unless noted, the call rests on the fitted dose curve; in most records, active means well fitted curve in the direction sought with a large enough effect in the repeat runs; inconclusive means weak or mixed curves; inactive means no such curve, though single readings can be large; an effect the other way counts as inactive or inconclusive.

Tests used:
[1] = qHTS assay to identify small molecule antagonists of the estrogen related receptor (ERR) signaling pathway from Tox21 library - cell viability counter screen (AID 1224834); further: nearly all actives have a fitted effect of over 30% in size; further: potency means the concentration at half of the fitted maximal effect
How it was run: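 Multiplexed viability counter screen in ERR cells: 17.5 h compound exposure at 37 C, CellTiter-Fluor added, 30 min at 37 C/5% CO2, fluorescence read.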

[2] = biological target: Luciferin 4-monooxygenase (Photinus pyralis) (UniProt P08659); assay: qHTS assay to identify small molecule inhibitors of firefly luciferase (AID 1224835); further: nearly all actives have a fitted effect of over 25% in size; further: potency means the concentration at half of the fitted maximal effect
Chain of Luciferin 4-monooxygenase (Photinus pyralis) (P08659 whole entry, looked up): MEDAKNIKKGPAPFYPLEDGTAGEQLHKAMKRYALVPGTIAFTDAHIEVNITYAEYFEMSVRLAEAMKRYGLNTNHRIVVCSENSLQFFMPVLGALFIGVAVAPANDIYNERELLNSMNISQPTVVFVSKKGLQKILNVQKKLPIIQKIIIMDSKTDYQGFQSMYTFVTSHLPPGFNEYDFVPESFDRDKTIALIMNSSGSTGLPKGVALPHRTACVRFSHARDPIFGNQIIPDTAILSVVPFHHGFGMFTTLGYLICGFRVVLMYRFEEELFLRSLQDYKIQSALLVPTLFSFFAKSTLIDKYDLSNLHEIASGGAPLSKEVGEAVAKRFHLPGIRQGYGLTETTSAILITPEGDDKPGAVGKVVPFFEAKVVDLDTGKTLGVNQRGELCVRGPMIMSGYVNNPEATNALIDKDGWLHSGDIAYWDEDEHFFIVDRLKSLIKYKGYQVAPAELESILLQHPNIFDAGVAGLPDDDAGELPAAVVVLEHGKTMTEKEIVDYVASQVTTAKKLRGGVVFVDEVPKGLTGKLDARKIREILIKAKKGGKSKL
How it was run: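 Biochemical qHTS: compounds run as interplate titrations against purified firefly enzyme, with D-luciferin and ATP each at its KM concentration. Light output recorded by CCD imaging.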

[3] = qHTS assay to identify small molecule agonists of the constitutive androstane receptor (CAR) signaling pathway - cell viability counter screen (AID 1224836); further: nearly all actives have a fitted effect of over 45% in size; further: potency means the concentration at half of the fitted maximal effect
How it was run: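 HepG2-CYP2B6-hCAR, 2500 cells/well, 4 h pre-incubation; cpd 15 conc + PK11195 0.75 uM final; 23 h, 37 C/5% CO2; CellTiter-Fluor, fluorescence.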

[4] = qHTS assay to identify small molecule antagonists of the constitutive androstane receptor (CAR) signaling pathway - cell viability counter screen (AID 1224837); further: nearly all actives have a fitted effect of over 45% in size; further: potency means the concentration at half of the fitted maximal effect
How it was run: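 Read-out: CellTiter-Fluor fluorescence after 23 hr at 37 C/5% CO2. Cells: HepG2 double-stable for hCAR and CYP2B6-2.2kb. Compounds tested at 15 concentrations in the presence of CITCO, final concentration 50 nM.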

[5] = biological target: Nuclear receptor subfamily 1 group I member 3 (Homo sapiens) (UniProt Q14994); assay: qHTS assay to identify small molecule antagonists of the constitutive androstane receptor (CAR) signaling pathway (AID 1224838);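 further: HepG2 cells stably expressing hCAR with CYP2B6 luciferase reporter stimulated by CITCO; nearly all actives have a fitted effect of over 40% in size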; further: potency means the concentration at half of the fitted maximal effect
Chain of Nuclear receptor subfamily 1 group I member 3 (Homo sapiens) (Q14994 whole entry, looked up): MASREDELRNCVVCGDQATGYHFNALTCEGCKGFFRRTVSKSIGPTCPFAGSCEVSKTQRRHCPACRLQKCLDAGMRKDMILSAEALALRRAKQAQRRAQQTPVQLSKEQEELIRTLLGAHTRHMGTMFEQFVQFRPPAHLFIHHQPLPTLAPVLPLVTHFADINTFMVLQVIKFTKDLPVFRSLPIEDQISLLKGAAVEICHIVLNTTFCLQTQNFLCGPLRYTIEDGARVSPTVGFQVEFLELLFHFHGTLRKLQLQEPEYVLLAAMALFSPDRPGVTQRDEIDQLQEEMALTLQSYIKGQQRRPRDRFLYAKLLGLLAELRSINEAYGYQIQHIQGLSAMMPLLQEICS
How it was run: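 Read-out: ONE-Glo luciferase luminescence after 30 min at room temperature. HepG2-CYP2B6-hCAR double-stable cells, compounds in 15-point titration plus 50 nM CITCO final, 24 h at 37 C/5% CO2.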

[6] = qHTS assay to identify small molecule antagonists of the estrogen related receptor signaling pathway with the pleiotropic PPARgamma coactivator (PGC) from Tox21 10K library - cell viability counter screen (AID 1224840; active means well fitted cell-killing curve with a large enough effect in the repeat runs, not every such curve was filed as active; further: nearly all actives have a fitted effect of over 40% in size; further: potency means the concentration at half of the fitted maximal effect)
How it was run: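 Fluorescence read-out of CellTiter-Fluor viability reagent, added after cells had been exposed to compound in DMSO for 17.5 h at 37 C; 30 min development at 37 C/5% CO2. Cells: PGC/ERR line, 2,000/well.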

[7] = qHTS assay to identify small molecule antagonists of the estrogen related receptor signaling pathway with the pleiotropic PPARgamma coactivator (PGC) from Tox21 10K library (AID 1224841; call rule not given here; further: actives are mostly falling curves and most rising ones were filed inactive; nearly all actives have a fitted effect of over 50% in size; further: potency means the concentration at half of the fitted maximal effect)
How it was run: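 Luminescence read-out (One-Glo luciferase reagent, 30 min at room temperature) from PGC/ERR cells exposed to DMSO-dissolved test compounds for 18 h at 37 C; cells, 2,000 per well, had been preincubated 6 h before compound transfer.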

[8] = qHTS assay to identify small molecule agonists of the estrogen related receptor signaling pathway with the pleiotropic PPARgamma coactivator (PGC) from Tox21 10K library (AID 1224842); further: nearly all actives have a fitted effect of over 15% in size
How it was run: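 PGC/ERR reporter cell line, 2,000 cells per well, incubated 6 h at 37 C before 23 nL compound in DMSO was added. After 18 h at 37 C, One-Glo luminescence read following 30 min at room temperature.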

[9] = biological target: Nuclear receptor subfamily 1 group I member 3 (Homo sapiens) (UniProt Q14994); assay: qHTS assay to identify small molecule agonists of the constitutive androstane receptor (CAR) signaling pathway (AID 1224839); further: nearly all actives have a fitted effect of over 15% in size; further: potency means the concentration at half of the fitted maximal effect
How it was run: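 HepG2-CYP2B6-hCAR cells, 2500/well, 4 h pre-incubation; compounds 15 conc.; PK11195 0.75 uM final; 24 h, 37 C/5% CO2; ONE-Glo luciferase read.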

## CC(C)N(C(=O)COc1nnc(C(F)(F)F)s1)c1ccc(F)cc1
[1]
  Potency: inactive
[2]
  Potency: inactive
[3]
  Potency: inactive
[4]
  Potency: inactive
[5]
  Potency: inactive
[6]
  Potency: inactive
[7]
  Potency: 38.6 µM (active)
[8]
  Potency: inactive

## COP(=S)(OC)Oc1cc(Cl)c(I)cc1Cl
[1]
  Potency: inactive
[2]
  Potency: 79.6 µM (active)
[3]
  Potency: inactive
[4]
  Potency: inactive
[9]
  Potency: 54.5 µM (active)
[6]
  Potency: inactive

## C#CCOC(C(=O)OCCN(C)C)(c1ccccc1)c1ccccc1
[1]
  Potency: inactive
[2]
  Potency: inactive
[3]
  Potency: inactive
[4]
  Potency: inactive
[6]
  Potency: inactive

## COC(=O)c1cncn1C(C)c1ccccc1 (stereo unspecified)
[1]
  Potency: inactive
[2]
  Potency: inactive
[3]
  Potency: inactive
[4]
  Potency: inactive
[9]
  Potency: inactive

## O=C(O)CC(Cl)C(=O)O (stereo unspecified)
[1]
  Potency: inactive
[2]
  Potency: inactive
[3]
  Potency: inactive
[4]
  Potency: inactive
[9]
  Potency: inactive
[6]
  Potency: inactive
[8]
  Potency: inactive

## CC1Sc2c(C(=O)O)c(=O)c3cc(F)c(N4CCNCC4)cc3n21 (stereo unspecified)
[1]
  Potency: inactive
[2]
  Potency: inactive
[3]
  Potency: inactive
[4]
  Potency: inactive
[9]
  Potency: inactive
[6]
  Potency: inactive
[7]
  Potency: inactive
[8]
  Potency: inactive

## CCCCCCC#N
[1]
  Potency: inactive
[2]
  Potency: inactive
[3]
  Potency: inactive
[4]
  Potency: inactive
[6]
  Potency: inactive

## Clc1cccc2ccccc12
[1]
  Potency: inactive
[2]
  Potency: inactive
[3]
  Potency: inactive
[4]
  Potency: inactive
[9]
  Potency: inactive
[6]
  Potency: inactive

## Cn1sc(Cl)cc1=O
[1]
  Potency: inactive
[2]
  Potency: inactive
[3]
  Potency: inactive
[4]
  Potency: inactive
[9]
  Potency: inactive
[6]
  Potency: inactive
[7]
  Potency: inactive
[8]
  Potency: inactive

## CCCC(=O)Cl
[1]
  Potency: inactive
[2]
  Potency: inactive
[3]
  Potency: inactive
[4]
  Potency: inactive
[6]
  Potency: inactive

## IC(I)=C(I)I
[1]
  Potency: 27.3 µM (active)
[2]
  Potency: inactive
[3]
  Potency: 30.6 µM (active)
[4]
  Potency: 27.3 µM (active)
[9]
  Potency: inactive
[6]
  Potency: 24.3 µM (active)
[7]
  Potency: 21.7 µM (active)
[8]
  Potency: inactive

## CCBr
[1]
  Potency: inactive
[2]
  Potency: inactive
[3]
  Potency: inactive
[4]
  Potency: inactive
[9]
  Potency: inactive
[6]
  Potency: inactive
[8]
  Potency: inactive

## O=C=Nc1ccc(Cl)cc1
[1]
  Potency: inactive
[2]
  Potency: 5.64 µM (active)
[3]
  Potency: inactive
[4]
  Potency: inactive
[9]
  Potency: 6.86 µM (active)
[6]
  Potency: inactive

## O=NN1CCCCCC1
[1]
  Potency: inactive
[2]
  Potency: inactive
[3]
  Potency: inactive
[4]
  Potency: inactive
[6]
  Potency: inactive

## CC(C)O.CC(C)O.OCCN(CCO)CCO.OCCN(CCO)CCO.[Ti]
[1]
  Potency: inactive
[2]
  Potency: inactive
[3]
  Potency: inactive
[4]
  Potency: inactive
[5]
  Potency: inactive
[6]
  Potency: inactive

## C=COC(C)=O
[1]
  Potency: inactive
[2]
  Potency: inactive
[3]
  Potency: inactive
[4]
  Potency: inactive
[9]
  Potency: inactive
[6]
  Potency: inactive

## CC(C)(OO)c1ccccc1
[1]
  Potency: inactive
[2]
  Potency: inactive
[3]
  Potency: inactive
[4]
  Potency: inactive
[9]
  Potency: inactive
[6]
  Potency: inactive
[8]
  Potency: inactive

## CCOc1nc(F)cc2nc(S(=O)(=O)Nc3c(Cl)cccc3Cl)nn12
[1]
  Potency: inactive
[2]
  Potency: inactive
[3]
  Potency: inactive
[4]
  Potency: inactive
[9]
  Potency: inactive
[6]
  Potency: inactive

## CCOP(=O)(OCC)Oc1ccc([N+](=O)[O-])cc1
[1]
  Potency: inactive
[2]
  Potency: inactive
[3]
  Potency: inactive
[4]
  Potency: inactive
[9]
  Potency: inactive
[6]
  Potency: inactive
[7]
  Potency: 19.6 µM (active) and 5.45 µM (active)
[8]
  Potency: inactive

## c1ccoc1
[1]
  Potency: inactive
[2]
  Potency: inactive
[3]
  Potency: inactive
[4]
  Potency: inactive
[6]
  Potency: inactive

## C=CC(C)=O
[1]
  Potency: inactive
[2]
  Potency: inactive
[3]
  Potency: inactive
[4]
  Potency: inactive
[6]
  Potency: inactive
[7]
  Potency: inactive
[8]
  Potency: inactive

## O=C(NC(=O)c1c(F)cccc1F)Nc1ccc(OC(F)(F)C(F)OC(F)(F)F)c(Cl)c1 (stereo unspecified)
[1]
  Potency: inactive
[2]
  Potency: inactive
[3]
  Potency: inactive
[4]
  Potency: inactive
[6]
  Potency: inactive
[8]
  Potency: inactive

## O=C(N[C@H](c1ccccc1)[C@@H]1CN2CCC1CC2)c1c(Cl)ccc(C(F)(F)F)c1Cl
[1]
  Potency: 49.3 µM (active)
[2]
  Potency: inactive
[3]
  Potency: 98.4 µM (active)
[9]
  Potency: inactive
[7]
  Potency: 31.1 µM (active)
[8]
  Potency: inactive

## Cl/C=C\C[N+]12CN3CN(CN(C3)C1)C2
[1]
  Potency: inactive
[2]
  Potency: inactive
[4]
  Potency: inactive
[5]
  Potency: 61.1 µM (active)
[9]
  Potency: inactive
[7]
  Potency: inactive
[8]
  Potency: inactive

## CCC(C)(NC(=O)c1cc(Cl)c(C)c(Cl)c1)C(=O)CCl (stereo unspecified)
[1]
  Potency: 24.5 µM (active)
[2]
  Potency: inactive
[3]
  Potency: 61.5 µM (active)
[9]
  Potency: inactive
[6]
  Potency: 24.5 µM (active)
[7]
  Potency: 3.88 µM (active)
[8]
  Potency: inactive

## CCOP(=S)(Oc1ccc([N+](=O)[O-])cc1)c1ccccc1 (stereo unspecified)
[1]
  Potency: inactive
[2]
  Potency: inactive
[3]
  Potency: inactive
[4]
  Potency: inactive
[7]
  Potency: inactive
[8]
  Potency: inactive

## C[N+](C)(C)CCCl
[1]
  Potency: inactive
[2]
  Potency: inactive
[3]
  Potency: inactive
[4]
  Potency: inactive
[6]
  Potency: inactive
[8]
  Potency: inactive

## COCC(C)N(C(=O)CCl)c1c(C)csc1C (stereo unspecified)
[1]
  Potency: inactive
[2]
  Potency: inactive
[3]
  Potency: inactive
[4]
  Potency: inactive
[6]
  Potency: inactive
[7]
  Potency: 21.7 µM (active)
[8]
  Potency: inactive

## CCOP(=O)(OCC)SCCSCC
[1]
  Potency: inactive
[2]
  Potency: inactive
[3]
  Potency: inactive
[4]
  Potency: inactive
[6]
  Potency: inactive
[7]
  Potency: inactive
[8]
  Potency: inactive

## CO/N=C(/C(=O)OC)c1ccccc1COc1ccccc1C
[1]
  Potency: inactive
[2]
  Potency: inactive
[4]
  Potency: inactive
[5]
  Potency: inactive
[9]
  Potency: 7.7 µM (active)
[6]
  Potency: inactive
[8]
  Potency: inactive

## [O-][Cl+]O
[1]
  Potency: inactive
[2]
  Potency: inactive
[3]
  Potency: inactive
[4]
  Potency: inactive
[6]
  Potency: inactive
[8]
  Potency: inactive

## O=Cc1ccc(Cl)cc1Cl
[1]
  Potency: inactive
[2]
  Potency: inactive
[3]
  Potency: inactive
[4]
  Potency: inactive
[6]
  Potency: inactive
[7]
  Potency: inactive
[8]
  Potency: inactive

## O=Cc1ccc2c(c1)OCO2
[1]
  Potency: inactive
[2]
  Potency: inactive
[3]
  Potency: inactive
[4]
  Potency: inactive
[6]
  Potency: inactive
